Compounds without any hit were thinned out: in the full panel of roughly 83,000, 20% have a hit.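 Single-concentration screen, 48 h exposure, 96-well plates. Endpoint: percent growth. Below 10 = active.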 Calls of active or inactive are those of the source.

The subject of this assay is RPMI-8226 leukemia. In words: NCI-60 one-dose screen, 48 h (100 = growth as untreated, 0 = no growth, -100 = all killed). Particulars: 10 µM unless noted. The protocol: Growth inhibition of the RPMI-8226 human tumor cell line is measured as a screen for anti-cancer activity. Cells are grown in 96 well plates and exposed to the test compound for 48 hours. Compounds are tested at a single concentration, which is 10^-5 M for most compounds. The reported endpoint is percent growth (GI% or GIPRCNT), where numbers from 0 - 100% represent growth inhibition, and numbers from -100% - 0 represent cell death. For example, a value of 40 represents 60% growth inhibition. A value of 0 means no net growth occurred over the course of the experiment. A value of -40 indicates 40% of cells at the beginning of the experiment died by the end of the experiment. A value of -100 means all cells are dead at the end of the experiment.
NCI-60 Human Tumor Cell Lines Screen was performed using the standard one-dose NCI protocol, which is described in more detail at https://dtp.cancer.gov/discovery_development/nci-60/default.htm.
Compounds with GIPRCNT values below 10 were considered active. Activity score was based on GIPRCNT using the following formula: […]
Score is 0 for GIPRCNT values of 100 or above, 50 for GIPRCNT values of 0, and 100 for GIPRCNT values of -100.
Regarding `O=C(N/N=C/c1ccccc1O)c1ccccc1O`, the growth was 37.4% (inactive). The value for `CN(C)C(=O)Nc1nc2cc(Cl)c(Cl)cc2[nH]1` was -15.7% (active); that for `Oc1ccc(O)c(-[n+]2ccccc2)c1` was 99.7% (inactive); that for `CN1CCN(Cn2nc(-c3cc(F)c(Cl)cc3Cl)n(/N=C/c3ccc(N(C)C)cc3)c2=S)CC1` was 80.9% (inactive).

As for `CC1(C)CC(=O)C2=C(C1)OC1=C(C(=O)CC(C)(C)C1)C2c1ccc(OCc2cn(-c3ccc(F)cc3F)nn2)cc1`, the growth is 92.7% (inactive). As to `COc1ccc2c(c1)C(=O)/C(=C/c1cccc(OCC(=O)c3ccccc3)c1)O2`, the growth was -49.6% (active). The same measure for `c1ccc2nc(Cn3cc[n+](Cc4ccc5ccccc5n4)c3)ccc2c1`: 29.6% (inactive). The same measure for `COc1ccc(C(=O)NC(=O)Nc2ccc3c(c2)NC(=O)/C3=C\c2[nH]c(C)c(C(=O)O)c2C)cc1`: 83.2% (inactive). The value for `COc1ccc(Cl)cc1NC(=O)c1cc2c(n1C)-c1nc(NC(=O)C(C)C)sc1CC2` was 82.7% (inactive); that for `O=C(Nc1ccc(-n2ccc3c(NC(=O)c4ccccc4)ncnc32)cc1)c1ccc(Cl)c(C(F)(F)F)c1` was 6.7% (active). In the case of `Nc1nccc2c1ccn2-c1ccc(NC(=O)c2ccc(N3CCOCC3)c(C(F)(F)F)c2)cc1`, the growth was -29.9% (active). The value for `Cc1cc(NC(=O)c2cccc(C(F)(F)F)c2)ccc1-n1ccc2c(NC(=O)c3ccccc3)nccc21` was 73.3% (inactive); that for `Oc1ccc(Cl)cc1Sc1cc(Cl)ccc1O` was 86.3% (inactive); that for `CCc1cccc(C)c1NC(=O)c1sc2nc3c(cc2c1N)CCCCC3` was 12.2% (inactive). With `C=CCn1c(SCC(=O)Nc2ccc(/C(C)=N\O)cc2)nnc1-c1cc(-c2ccc(OC)cc2)nc2ccccc12`, the growth was 17.3% (inactive). In the case of `CCOc1ccc(NC2=C(Cl)C(=O)c3ccccc3C2=O)cc1`, the growth is 41.7% (inactive).

As to `Cc1[nH]n(C(=O)c2ccncc2)c(=O)c1N=Nc1ccc(S(=O)(=O)Nc2ccncn2)cc1`, the growth is 60.1% (inactive).

With `COc1ccc(/C=C2/C(=O)Nc3cc(Cl)c(-c4csc(N)n4)cc32)cc1`, the growth was 39.3% (inactive). In the case of `O=C(/C=C/c1ccco1)c1cccc(Nc2nc(Nc3ccccc3)nc(Nc3ccccc3)n2)c1`, the growth was 38.8% (inactive). With `C=C1C(=O)O[C@H]2[C@H]1CC/C(COC(=O)c1cc(OC)c(OC)c(OC)c1)=C\CC[C@@]1(C)O[C@@H]21`, the growth was -36.2% (active).

For `O=C(COc1ccc(Cl)cc1Cl)N1N=C(c2ccc(Cl)cc2Cl)CC1(O)c1cc(F)c(Cl)cc1Cl` (stereo not given), the growth is 144% (inactive). In the case of `Clc1ccc(OCc2nc(-c3ccccc3)n[nH]2)c(Cl)c1`, the growth is 94% (inactive). On to `COc1ccc(-c2nn(-c3ccc(NC(=O)Nc4cc(C(F)(F)F)cc(C(F)(F)F)c4)cc3)cc2-c2ccncc2)cc1Cl`, for which the growth is -29.3% (active). Consider `Cc1c(C(C)(C)C)cc(C(C)(C)C)c2c1CN(C)CO2`, for which the growth was 110% (inactive). On to `COc1ccc(/C=C/C(=O)c2ccc(Oc3ncnc4ccccc34)cc2)cc1OC`, for which the growth is 0.391% (active). The same measure for `Nc1nccc2c1ccn2-c1ccc(NC(=O)Nc2cccc(C(F)(F)F)c2)cc1`: 67.4% (inactive). The same measure for `O=C1OC(c2ccc(-c3ccccc3)cc2)=C/C1=C/C=C/c1ccccc1`: 95% (inactive); for `CN1CCN(C(=O)/C=C/c2ccc([N+](=O)[O-])o2)CC1`: 82.3% (inactive); for `O=C(CSc1nnc(-c2cc3c([nH]c4ccccc43)c(-c3cccc(O)c3)n2)n1-c1ccccc1)c1ccccc1`: 43.4% (inactive). The value for `O=c1c2ccccc2sc2c(NCCCNCCO)nc3ccccc3c12` was -14.8% (active). As for `COc1ccc(NC(=O)COCCOCCNC[C@@H]2C(=O)O[C@H]3[C@H]2CC/C(COC(=O)OC/C2=C/CC[C@@]4(C)O[C@H]4[C@H]4OC(=O)[C@@H](CN(C)C)[C@@H]4CC2)=C\CC[C@@]2(C)O[C@@H]32)c(O)c1C(N)=O`, the growth is 38.4% (inactive). Take `O=C(Nc1ccc(F)cc1)Nc1ccc(Cl)c([N+](=O)[O-])c1`: the growth was -28% (active). Consider `O=C(Cn1c2ccccc2c2ccncc21)N/N=C/c1c[nH]c2ccccc12`, for which the growth was -27.7% (active). The value for `COc1ccc(NC(=O)Nc2ccc(-c3ccc(OC)c(OC)c3)nc2C)cc1` was 83.8% (inactive); that for `CC[C@H]1[C@@H]2C=C[C@@H]3[C@H]4C/C=C\C(=O)NCCC[C@@H]5NC(=O)/C(=C(O)/C=C/[C@@H]4C[C@@H]3[C@H]2C[C@H]1C)C5=O` was 6.24% (active).

As for `OC(COc1ccccc1Cl)CN1CCN(c2ccc(Cl)cc2)CC1` (stereo not given), the growth is 86.6% (inactive). The same measure for `CCOC(=O)C1CSC(C)(C(=O)OCC)N1` (stereo not given): 96.3% (inactive); for `COC(=O)c1oc2c(C(C)=O)c(OCCCN(C)C)ccc2c1C`: 97.2% (inactive); for `Fc1ccc(/C=N/n2c(-c3cc(Cl)cc(Cl)c3Cl)nn(CNc3ccc(Cl)nn3)c2=S)cc1`: 82.4% (inactive). Consider `O=C(Nc1ccc(-n2cc(-c3ccncc3)c(-c3ccc(O)c(Cl)c3)n2)cc1)Nc1cc(C(F)(F)F)cc(C(F)(F)F)c1`, for which the growth was 45% (inactive).
